Reference: paper PMC4552634, “A New Set of Chemical Starting Points with Plasmodium falciparum Transmission-Blocking Potential for Antimalarial Drug Discovery” (PLoS ONE, 2015)
The whole screen tested about 13,000 compounds, of which about 3,200 (25%) showed an effect of 50% or more. This is one part of the list.

System: P. falciparum stage V gametocytes
Parameters: BacTiter-Glo ATP luminescence viability of purified stage V gametocytes in 384-well plates, per cent inhibition versus DMSO
Conditions: 48 h, 5 µM; inhibitor

Row | Compound | % Inhibition [%]
1 | Cc1ccc(-n2c(Sc3ncnc4sccc34)nnc2N2CCCC2)cc1 [TCMDC-125247] | 65.97
2 | Cc1cc2nc(-c3ccc(/C=C/C(=O)NCCc4ccccc4)cc3)[nH]c2cc1C [TCMDC-140438] | -13.04
3 | Cc1ccc(C(=O)NC2CC2)cc1-c1ccc2c(cnn2S(=O)(=O)c2ccc(F)cc2)c1 [TCMDC-138772] | 31.89
4 | Cc1ccc(C(NC(=O)Cc2ccccc2)c2ccc3cccnc3c2O)cc1 (stereo not drawn) [TCMDC-125551] | 6.84
5 | CC(CN1CCN(C)CC1)C(=O)Nc1cccc(-c2cccc(-c3nc4ccccc4[nH]3)c2)c1 (centres unmarked) [TCMDC-137141] | 72.32
6 | CN1CCC(NCc2ccc(-c3ccc(Cl)cc3)cc2)CC1 [TCMDC-141355] | 54.41
7 | Fc1ccc2[nH]cc(CCNCc3ccc(-c4cccc(-c5nc6ccccc6[nH]5)c4)cc3)c2c1.O=C(O)C(F)(F)F [TCMDC-132573] | 88.58
8 | N#Cc1ccc2c(c1)CCN(CCC1CCC(Nc3ncnc4ccccc34)CC1)C2 (centres unmarked) [TCMDC-139358] | -22.56
9 | O=C(NC1CCN(Cc2ccccc2)C1)c1ccc(Nc2ccc(Br)cc2)nc1 (centres unmarked) [TCMDC-133798] | -17.8
10 | CCOC(=O)c1ccc(NC(=O)N[C@@H](Cc2ccccc2)C(=O)NC2CCN(Cc3ccc(O)cc3)C2)cc1 (some centres unmarked) [TCMDC-140502] | -28.76
11 | CCNc1cc(C(=O)N[C@@H](Cc2ccccc2)[C@H](O)CNC(C)(C)CCCC(C)C)cc(N2CCCC2=O)c1 [TCMDC-138889] | 7.674
12 | COc1cc(Cc2cnc(N)nc2N)cc(OCCNC(=O)OCc2ccccc2)c1OC [TCMDC-138056] | -17.39
13 | CN1CCN(c2ccnc3ccc(NC(=O)N(C)c4ccc(Cl)c(Cl)c4)cc23)CC1 [TCMDC-139453] | 8.724
14 | O=C(Nc1cccc(-c2cccc(-c3nc4ccccc4[nH]3)c2)c1)Nc1ccc(Cl)c(Cl)c1 [TCMDC-133276] | -27.25
15 | NC1=NC(Cc2ccccc2)N(c2ccc(Cl)cc2)C(N)=N1 (centres unmarked) [TCMDC-131291] | 0.2754
16 | CC(C)c1ccc(N(CC(=O)N/N=C/c2ccc(C(F)(F)F)cc2)S(=O)(=O)c2ccc(C(F)(F)F)cc2)cc1 [TCMDC-135354] | 13.17
17 | O=C(Nc1ccc2ccccc2n1)c1ccccc1-c1ccccc1 [TCMDC-125339] | -5.994
18 | O=C(NC(NC(=S)Nc1ccc([N+](=O)[O-])cc1)C(Cl)(Cl)Cl)c1cccc(Cl)c1 (centres unmarked) [TCMDC-124130] | -46.64
19 | N#Cc1ccc2c(c1)CCN(CCC1CCC(NC(=O)c3cc4cccc([N+](=O)[O-])c4[nH]3)CC1)C2 (stereo not drawn) [TCMDC-139188] | 23.84
20 | COc1ccc(CNc2ncc(-c3ccsc3)c(-c3nccs3)n2)cc1OC [TCMDC-125369] | 23.78
21 | Cc1cc(Nc2ccc(C)c(Cl)c2)n2nc(C(F)(F)F)nc2n1 [TCMDC-124919] | -6.645
22 | COc1ccc(-c2cccc(NC(=O)c3ccc(C#N)cc3)c2)cc1CN1CCCC1 [TCMDC-132611] | 11.39

Row | Compound | % Inhibition [%]
23 | Cn1ccnc1-c1nc2ccccn2c1NCC(=O)Nc1ccccc1N1CCCCC1 [TCMDC-133801] | -70.89
24 | Cc1nnsc1C(=O)Nc1cccc(-c2ccc(-c3nc4cccc(C)c4[nH]3)s2)c1 [TCMDC-137091] | 82.4
25 | CCn1c(Sc2ccc(C#N)c([N+](=O)[O-])c2)nnc1-c1cccc(Cl)c1 [TCMDC-135592] | 10.47
26 | CCOc1cc(Cc2cnc(N)nc2N)cc(Br)c1OC [TCMDC-137721] | -8.107
27 | Cc1[nH]nc2cc(Nc3nccc(Nc4ccc(Oc5ccccc5)cc4)n3)ccc12 [TCMDC-138573] | 32.4
28 | COc1ccc(-c2c(-c3ccc(OCc4ccccc4)cc3O)n[nH]c2C(F)(F)F)cc1 [TCMDC-124771] | -11.85
29 | COc1cc(C(=O)Nc2ccc3nc(N4CCN(C)CC4)cc(C)c3c2)cc(OC)c1OC [TCMDC-123591] | 10.02
30 | O=C(Nc1ccccc1)Nc1cccc(-c2ccc(-c3nc4ccc(C(F)(F)F)cc4[nH]3)cc2)c1 [TCMDC-133151] | -20.54
31 | c1cc(CNCC2CCCO2)cc(-c2cccc(-c3nc4ccccc4[nH]3)c2)c1 (centres unmarked) [TCMDC-133090] | 0.6072
32 | COc1cc(NC(=O)c2c(-c3c(F)cccc3Cl)noc2C)c(OC)cc1Cl [TCMDC-123635] | 20.08
33 | COc1ccc2nccc(N3C[C@H]4C[C@@H]3CN4CCNCc3ccc4c(n3)NC(=O)CS4)c2n1 [TCMDC-134685] | 4.783
34 | COc1ccc(CNc2ccnc(-n3cnc4cc(C)c(C)cc43)n2)cc1Cl [TCMDC-135878] | 49.39
35 | CCOC(=O)c1ccc(N2CCCCC2)c(NC(=O)C(Cl)(Cl)Cl)c1 [TCMDC-125786] | -22.75
36 | Nc1nccc2ccc(-c3ccc4nccn4c3)cc12 [TCMDC-133425] | 49.74
37 | COc1cc2c(cc1OCCN1CCC(N3CCCC3)CC1)N(C(=O)/C=C/c1ccccc1Cl)CC2 [TCMDC-140968] | 80.73
38 | Cc1[nH]c2ccccc2c1C1=CCN(CCCCC2(C)C(=O)Nc3cccc(F)c32)CC1 (centres unmarked) [TCMDC-140942] | 52.59
39 | Cc1noc(C)c1CN1Cc2ccccc2OC2(CCN(Cc3c[nH]c4cnccc34)CC2)C1 [TCMDC-133381] | 19.56
40 | COc1ccc(-c2ccc(NC(=O)c3cccc(Cl)c3)c(F)c2)cc1CNC(C)C [TCMDC-132766] | 31.53
41 | CCOC(=O)c1cn(CC)c2cc(N3CCCCCC3)c(F)cc2c1=O [TCMDC-124160] | 58.45
42 | Clc1ccc2c(NN=Cc3cccnc3)ccnc2c1 [TCMDC-123968] | -19.33
43 | COc1ccc(Nc2ncc3c(-c4cccc(NC(=O)Cc5cccnc5)c4)c[nH]c3n2)cc1OC [TCMDC-135285] | -50.17
44 | COc1ccc(C2(CNCC(O)c3cccc([N+](=O)[O-])c3)CCCCC2)cc1OC (centres unmarked) [TCMDC-125753] | 32.79

Row | Compound | % Inhibition [%]
45 | COc1ccc(Cl)cc1C(=O)Nc1ccc(-c2nc3ccccc3[nH]2)cc1 [TCMDC-125808] | 9.6
46 | CC(=O)Nc1cccc(NC(=O)CSc2ccc(-c3nc4ccccc4[nH]3)cn2)c1 [TCMDC-123529] | 49.75
47 | CC(=O)Nc1ccc2[nH]cc(C3CCN(CC4CCC(NC(=O)/C=C/c5ccccc5Cl)CC4)CC3)c2n1 (centres unmarked) [TCMDC-140111] | 60.6
48 | O=C(Nc1ccc(CN2CCOCC2)cc1)c1ccc(-c2ccc(Cl)cc2)o1 [TCMDC-124455] | 70.13
49 | C#CCOc1ccccc1CN1CCC(N2CCc3cc(NC(=O)c4cc(C)on4)ccc32)C1 (centres unmarked) [TCMDC-135075] | -4.764
50 | O=C(NCCN1CCCC1)c1cccc(-c2ccc(-c3nc4ccc(F)cc4[nH]3)s2)c1 [TCMDC-132318] | 15.45
51 | Nc1cccc(C=CC(=O)Nc2ccnc3ccccc23)c1 [TCMDC-139290] | 5.125
52 | O=C(Nc1ccc(Cl)cc1)NC1CCN(CCCCCNC(=O)C2CC2c2ccc(Cl)c(Cl)c2)CC1 (stereo not drawn) [TCMDC-136251] | -16.96
53 | COc1cc(NC(=O)/C=C/c2cc(F)cc(F)c2F)cc(OCCN2CCCCC2)c1 [TCMDC-140932] | -50.87
54 | CC(C)CNCc1ccc(OCc2cccc(COc3ccc(CNCC(C)C)cc3I)c2)c(I)c1 [TCMDC-137260] | 108.7
55 | COc1ccc(-c2cccc(NC(=O)c3cccc(C#N)c3)c2)cc1CNC(C)C [TCMDC-132622] | 84.95
56 | COC(=O)c1cccc(N2CCN(CCCNC(=O)/C(=C/C=C/c3cc4cc(Cl)c(Cl)cc4[nH]3)OC)CC2)c1 [TCMDC-139338] | 20.82
57 | Cc1cc(C(=O)Nc2ccc3c(c2)CCN3C2CCN(Cc3ccc(F)cc3Cl)C2)no1 (centres unmarked) [TCMDC-135081] | 2.936
58 | COc1cc2nc(C)nc(Nc3ccc(Cc4ccccc4)cc3)c2cc1OC [TCMDC-131941] | 1.462
59 | Oc1ccc(CCNCCCCCCNCCc2ccc(Cl)cc2)c(Cl)c1O [TCMDC-131266] | 111.4
60 | CN1CCC(OC(=O)c2cc3cc(-c4ccccc4)ccc3n2S(=O)(=O)c2ccccc2)CC1 [TCMDC-139104] | 88.58
61 | Cn1cncc1C(=O)Nc1cccc(-c2ccc(-c3nc4ccc(F)cc4[nH]3)cc2)c1 [TCMDC-137059] | -26.92
62 | O=C(O)C(F)(F)F.c1ccc(CNCc2cccc(-c3ccc(-c4nc5ccccc5[nH]4)s3)c2)cc1 [TCMDC-132714] | 15.98
63 | O=C(NC1CCN(Cc2ccccc2)CC1)c1cc(-c2ccncc2)nc2ccc(Cl)cc12 [TCMDC-124995] | 9.958
64 | O=C(N[C@@H](Cc1ccccc1)C(=O)NCCN1CCCCC1)c1ccc(O)c(-c2cccc(C(F)(F)F)c2)c1 [TCMDC-140816] | 36.65
65 | Nc1cc(-c2cccc(Cl)c2)nn1-c1ccnc2cc(Cl)ccc12 [TCMDC-134027] | -29.85
